Growth data for eight compounds are collected here from PubChem BioAssay (NCI).

Structures are written as SMILES. Compounds without any hit were thinned out: in the full panel of roughly 83,000, 20% have a hit.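 The endpoint reported here, percent growth, reads 100 for growth as untreated, 0 for no net growth and -100 for all cells dead.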 A number with no mark means an inactive call. Activity calls are given as the source filed them. How the source made its calls: active means growth percent below 10; inactive means the rest.

Common to all, as to assay: NCI-60 one-dose screen, 48 h (100 = growth as untreated, 0 = no growth, -100 = all killed)
One assay concerns NCI-H23 lung. The note with it: 10 µM unless noted.
The subject of another assay is NCI-H226 lung. The note with it: 10 µM unless noted.
The next assay deals with NCI-H322M lung. The note with it: 10 µM unless noted.
The test system of another assay is HOP-62 NSCLC. The note with it: 10 µM unless noted.
The next assay concerns NCI-H460 lung. The note with it: 10 µM unless noted.
In the next assay the test system is HOP-92 NSCLC. To be noted: 10 µM unless noted.
A further assay concerns NCI-H522 lung. The note with it: 10 µM unless noted.
A further assay has as its system A549/ATCC NSCLC. To be noted: 10 µM unless noted.
For a further assay, the system named is 786-0 renal. The note with it: 10 µM unless noted.
Another assay deals with COLO 205 colon. To be noted: 10 µM unless noted.
For the next assay, the system named is DU-145 prostate. The note with it: 10 µM unless noted.
In another assay the test system is K-562 leukemia. The note with it: 10 µM unless noted.
The next assay concerns MALME-3M melanoma. To be noted: 10 µM unless noted.
For a further assay, the system named is MDA-MB-231 breast. To be noted: 10 µM unless noted.
The next assay deals with RXF 393 renal. The note with it: 10 µM unless noted.
Another assay relates to SF-268 CNS. To be noted: 10 µM unless noted.
A further assay deals with SF-295 CNS. The note with it: 10 µM unless noted.
Another assay deals with SF-539 CNS. The note with it: 10 µM unless noted.
In another assay the test system is UACC-257 melanoma. The note with it: 10 µM.
Another assay deals with M14 melanoma. To be noted: 10 µM unless noted.

For `O=C(O)c1ccc(-n2cc(CNc3ccc(F)cc3)c(-c3ccc(C(F)(F)F)cc3)n2)cc1`, the growth with NCI-H23 lung is 93.3%; in the assay on NCI-H226 lung, 88.8%; with NCI-H322M lung, 89.9%; in the assay on HOP-62 NSCLC it was 81.3%; in the assay with NCI-H460 lung, 84.4%; in the assay with HOP-92 NSCLC, 78.3%. The growth with NCI-H522 lung is 93.8%; with A549/ATCC NSCLC, 74%; with 786-0 renal it was 105%; in the assay on COLO 205 colon, 103%; with DU-145 prostate, 98.2%; with K-562 leukemia it was 58.6%. Besides, the growth in the assay with MALME-3M melanoma is 97.6%; with MDA-MB-231 breast it was 100%; in the assay on RXF 393 renal, 88.2%; in the assay on SF-268 CNS it was 80.9%; in the assay with SF-295 CNS it was 63.9%; with SF-539 CNS it was 88.8%. Besides, the growth in the assay on UACC-257 melanoma is 90.9%; in the assay on M14 melanoma it was 92.6%.
Regarding `O=C1c2c(c3c4cccnc4[nH]c3c3ccc4ccccc4c23)C(=O)N1CCN1CCCCC1`, the growth in the assay on NCI-H23 lung was 29.3%; in the assay on NCI-H226 lung, 64.6%; in the assay on NCI-H322M lung it was 69.6%; in the assay with HOP-62 NSCLC, 36.6%; in the assay with NCI-H460 lung, 12.5%; in the assay with HOP-92 NSCLC, 70.4%. Further, the growth is 63% in the assay with NCI-H522 lung; 46.8% with A549/ATCC NSCLC; 52.6% in the assay on 786-0 renal; 69.4% with COLO 205 colon; 41.7% with DU-145 prostate; 40.5% in the assay with K-562 leukemia. Besides, the growth in the assay on MALME-3M melanoma was 77%; with MDA-MB-231 breast it was 96%; in the assay on RXF 393 renal, 70.5%; in the assay on SF-268 CNS it was 43.2%; in the assay with SF-295 CNS it was 28.5%; with SF-539 CNS, 54.2%. Besides, the growth with UACC-257 melanoma is 94%; in the assay with M14 melanoma, 45.8%.
With `COc1ccc(CN2C(=O)/C(=C/c3nc(CO)cs3)SC2=S)cc1`, the growth in the assay with NCI-H23 lung is 92.6%; with NCI-H226 lung it was 101%; with NCI-H322M lung, 97.5%; in the assay on HOP-62 NSCLC, 104%; with NCI-H460 lung, 100%; with HOP-92 NSCLC it was 63.4%. For the same compound, the growth in the assay with NCI-H522 lung is 35.6%; in the assay on A549/ATCC NSCLC it was 95.7%; in the assay with 786-0 renal, 51.2%; in the assay on COLO 205 colon, 118%; with DU-145 prostate, 96.5%; in the assay with K-562 leukemia, 52.6%. In addition, the growth was 93.2% with MALME-3M melanoma; 79.5% with MDA-MB-231 breast; 95.3% with RXF 393 renal; 98.8% in the assay with SF-268 CNS; 106% in the assay with SF-295 CNS; 70.1% in the assay on SF-539 CNS. For the same compound, the growth was 93.6% with UACC-257 melanoma and 86.4% with M14 melanoma.
Regarding `C#CCOc1ccc(C(Nc2cc(Cl)ccc2Cl)c2nnnn2C2CCCCC2)cc1` (stereo not given), the growth in the assay with NCI-H23 lung was 88.6%; with NCI-H226 lung, 85.3%; in the assay with NCI-H322M lung, 87.4%; in the assay on HOP-62 NSCLC, 86.4%; in the assay on NCI-H460 lung, 88.3%; with HOP-92 NSCLC, 72.7%. Besides, the growth is 69.9% in the assay with NCI-H522 lung; 80.5% with A549/ATCC NSCLC; 90% with 786-0 renal; 107% in the assay with COLO 205 colon; 97.7% in the assay on DU-145 prostate; 83.5% in the assay on K-562 leukemia. Further, the growth is 101% in the assay on MALME-3M melanoma; 73.7% in the assay with MDA-MB-231 breast; 92.6% with RXF 393 renal; 83.4% in the assay with SF-268 CNS; 80.7% in the assay with SF-295 CNS; 95.3% in the assay with SF-539 CNS. For the same compound, the growth in the assay with UACC-257 melanoma is 102%; in the assay on M14 melanoma, 92.2%.
In the case of `C#C[C@]1(O)CC[C@H]2[C@@H]3CC=C4c5sc(Nc6cccc(C)n6)nc5CC[C@]4(C)[C@H]3CC[C@@]21C`, the growth with NCI-H23 lung is 36.3%; in the assay with NCI-H226 lung, 45%; in the assay with NCI-H322M lung it was 61.3%; in the assay with HOP-62 NSCLC, 16.5%; in the assay on NCI-H460 lung, 4.46% (active); in the assay with HOP-92 NSCLC it was 1.75% (active). The growth in the assay on NCI-H522 lung is 44.7%; with A549/ATCC NSCLC it was 30.7%; in the assay on 786-0 renal, -70.7% (active); with COLO 205 colon, 68.3%; in the assay with DU-145 prostate, 43.6%; in the assay with K-562 leukemia it was -10.9% (active). Besides, the growth in the assay with MALME-3M melanoma was 5.14% (active); in the assay with MDA-MB-231 breast it was 31.9%; in the assay with RXF 393 renal, -60.4% (active); with SF-268 CNS, -7.63% (active); in the assay with SF-295 CNS it was -70.4% (active); in the assay on SF-539 CNS, -48.8% (active). In addition, the results for the growth in the assay on UACC-257 melanoma and with M14 melanoma were -34.9% (active) and -29.8% (active), respectively.
Regarding `C#CCOc1ccc(/C=N/Nc2nc(-c3cc(Cl)ccc3Cl)cs2)cc1`, the growth in the assay on NCI-H23 lung is 75.3%; in the assay with NCI-H226 lung it was 77.2%; with NCI-H322M lung it was 105%; with HOP-62 NSCLC, 104%; with NCI-H460 lung, 96.8%; with HOP-92 NSCLC, 69.7%. Also, the growth in the assay with NCI-H522 lung is 84.3%; in the assay with A549/ATCC NSCLC, 103%; in the assay on 786-0 renal, 107%; in the assay on COLO 205 colon, 105%; in the assay on DU-145 prostate, 102%; in the assay on K-562 leukemia, 78.7%. The growth with MALME-3M melanoma was 99.3%; in the assay with MDA-MB-231 breast it was 84.7%; in the assay on RXF 393 renal, 111%; with SF-268 CNS it was 95.7%; in the assay with SF-295 CNS, 89.7%; in the assay with SF-539 CNS, 102%. For the same compound, the growth with UACC-257 melanoma was 103%; in the assay with M14 melanoma, 94.8%.
Consider `Clc1ccc(-c2nc3ccc(/C(=N\N=C\c4ccccc4)c4ccccc4)cc3[nH]2)cc1`, for which the growth in the assay with NCI-H23 lung is 95%; with NCI-H226 lung it was 82.4%; with NCI-H322M lung, 92.4%; in the assay with HOP-62 NSCLC, 111%; in the assay on NCI-H460 lung, 92.5%; in the assay with HOP-92 NSCLC, 96.3%. For the same compound, the growth was 76.4% with NCI-H522 lung; 81% in the assay on A549/ATCC NSCLC; 84.3% in the assay with 786-0 renal; 73.1% in the assay with COLO 205 colon; 92.5% in the assay on DU-145 prostate; 53.6% with K-562 leukemia. Further, the growth was 97.6% with MALME-3M melanoma; 95.8% in the assay on MDA-MB-231 breast; 90.1% in the assay on RXF 393 renal; 92.5% with SF-268 CNS; 80.7% in the assay with SF-295 CNS; 92.7% in the assay with SF-539 CNS. For the same compound, the growth with UACC-257 melanoma was 101%; in the assay with M14 melanoma it was 77.4%.
For `Clc1ccc(-c2csc(Nc3cccc(Nc4csc(-c5ccc(Cl)cc5)n4)c3)n2)cc1`, the growth in the assay with NCI-H23 lung is 72.3%; with NCI-H226 lung, 74.6%; in the assay with NCI-H322M lung, 68.9%; with HOP-62 NSCLC, 85.3%; in the assay with NCI-H460 lung, 79.1%; in the assay on HOP-92 NSCLC, 75.9%. Moreover, the growth in the assay with NCI-H522 lung is 45.6%; in the assay on A549/ATCC NSCLC, 88.5%; with 786-0 renal, 104%; in the assay with COLO 205 colon it was 94.2%; in the assay with DU-145 prostate it was 86.2%; in the assay on K-562 leukemia it was 67.1%. Besides, the growth with MALME-3M melanoma was 98%; in the assay on MDA-MB-231 breast it was 64.2%; with RXF 393 renal, 94.4%; in the assay on SF-268 CNS, 79.3%; in the assay on SF-295 CNS, 90%; in the assay with SF-539 CNS, 82.8%. In addition, the growth in the assay with UACC-257 melanoma is 102%; in the assay on M14 melanoma, 74.7%.
